Experiment [1] is described as follows: Nuclear factor erythroid 2-related factor 2/antioxidant responsive element (Nrf2/ARE) small molecule agonists: qHTS cell viability counter screen in human keratinocytes (AID 1919968; active means well fitted curve in the direction sought with a large enough effect in the repeat runs; an effect the other way counts as inactive or inconclusive; further: nearly all actives have a fitted effect of over 55% in size; further: potency means the concentration at half of the fitted maximal effect). An outline of the steps:
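Cytotoxicity was multiplexed with the Nrf2/ARE luciferase assay in the same wells. Stably transfected HaCaT keratinocytes were treated with test compounds for 23 h at 37 C. Cell viability was then measured by CellTiter-Fluor fluorescence.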
(Quantitative high-throughput screening tests each substance at several concentrations.)

Experiment [2] can be described thus: Nuclear factor erythroid 2-related factor 2/antioxidant responsive element (Nrf2/ARE) small molecule agonists: luciferase reporter gene qHTS assay in human keratinocytes (AID 1919969). Further: nearly all actives have a fitted effect of over 35% in size. Further: potency means the concentration at half of the fitted maximal effect. In general terms: A reporter such as luciferase makes a cellular process visible.
Experiment [3] is described as follows: p53 small molecule agonists, cell-based qHTS assay with human liver microsomes (AID 1963577). Further: potency means the concentration at half of the fitted maximal effect. In a few lines:
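Cells carrying a p53-responsive bla reporter were rested 5 h (37 C, 5% CO2) before compound transfer. Human liver microsomes plus NADPH, 0.5 mg/mL final apiece, supplied metabolism during the 16 h 37 C exposure.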

Experiment [4] is described as follows: p53 small molecule agonists, cell-based qHTS assay with rat liver microsomes (AID 1963578). In a few lines: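 Fluorescence from a beta-lactamase reporter under a p53 response element was measured after cells had been incubated 16 h at 37 C with test compound and rat liver microsomes plus NADPH (0.5 mg/mL final each).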
Experiment [5] in a line: p53 small molecule agonists, cell-based qHTS assay with human liver microsomes: qHTS cell viability counter screen (AID 1963579). Further: nearly all actives have a fitted effect of over 45% in size. Further: potency means the concentration at half of the fitted maximal effect. In a few lines:
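Seed p53RE-bla cells at 4,000 per well; incubate 5 h at 37 C; add compound, human liver microsomes and NADPH; incubate 16 h at 37 C; add CellTiter-Glo; after 30 min at room temperature, read luminescence.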

Experiment [6] in a line: p53 small molecule agonists, cell-based qHTS assay with rat liver microsomes: qHTS cell viability counter screen (AID 1963580). Further: nearly all actives have a fitted effect of over 45% in size. Further: potency means the concentration at half of the fitted maximal effect. An outline of the steps:
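After the beta-lactamase ratio was read, CellTiter-Glo was added to the same wells and luminescence measured at 30 min; cells had been treated 16 h at 37 C with compounds, rat liver microsomes and NADPH (0.5 mg/mL final each).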

Experiment [7] can be described thus: p53 small molecule agonists, cell-based qHTS assay: qHTS cell viability counter screen (AID 1963581). Further: nearly all actives have a fitted effect of over 45% in size. Further: potency means the concentration at half of the fitted maximal effect. In a few lines:
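Viability was counter-screened in parallel with the p53 agonist reporter by measuring intracellular ATP luminescence in the same HCT-116 p53RE-bla wells after 16 h compound treatment at 37 C.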

Experiment [8] in a line: p53 small molecule agonists, cell-based qHTS assay (AID 1963582; active means well fitted activation curve with a large enough effect in the signal ratio in the repeat runs, not every such curve was filed as active; the % refers to the signal ratio). In a few lines: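 Cells carrying a p53-responsive bla reporter are treated with test compounds for 16 h at 37 C; beta-lactamase activity is then detected with LiveBLAzer B/G FRET substrate after 2 h at room temperature.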
The target of experiment [9] is 5-hydroxytryptamine receptor 2A (Homo sapiens) (UniProt P28223). The experiment can be described thus: 5-hydroxytryptamine receptor 2A (HTR2A) small molecule antagonists, cell-based qHTS assay (AID 1963586). Further: nearly all actives have a fitted effect of over 45% in size. In a few lines: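 CHO cells stably expressing human HTR2A were plated for 18 h at 37 C, then loaded with calcium dye for 1 h. Compounds were preincubated 5 min at room temperature before DOI (4 nM solution) was added. Kinetic fluorescence was read for 3 min.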
Sequence of 5-hydroxytryptamine receptor 2A (Homo sapiens) (P28223 whole entry, looked up): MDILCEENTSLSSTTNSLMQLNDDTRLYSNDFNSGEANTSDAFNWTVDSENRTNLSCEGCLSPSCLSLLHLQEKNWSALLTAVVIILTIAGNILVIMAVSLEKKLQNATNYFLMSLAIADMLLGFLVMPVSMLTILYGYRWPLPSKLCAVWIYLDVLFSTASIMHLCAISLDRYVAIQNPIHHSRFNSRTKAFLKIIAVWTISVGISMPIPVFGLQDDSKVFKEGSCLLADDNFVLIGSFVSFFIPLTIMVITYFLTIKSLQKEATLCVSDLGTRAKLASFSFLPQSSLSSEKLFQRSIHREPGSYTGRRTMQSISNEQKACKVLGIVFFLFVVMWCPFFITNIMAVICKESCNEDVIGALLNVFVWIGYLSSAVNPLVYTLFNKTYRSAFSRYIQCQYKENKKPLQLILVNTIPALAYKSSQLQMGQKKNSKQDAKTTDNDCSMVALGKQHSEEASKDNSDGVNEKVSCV

Experiment [10] shares this target. The experiment can be described thus: 5-hydroxytryptamine receptor 2A (HTR2A) small molecule agonists, cell-based qHTS assay (AID 1963587). Further: nearly all actives have a fitted effect of over 30% in size. Further: potency means the concentration at half of the fitted maximal effect. An outline of the steps: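 CHO cells stably expressing human HTR2A, plated 18 h, loaded with calcium dye 1 h at 37 C. Agonist mode: compounds added and intracellular calcium fluorescence recorded kinetically for 2 min at 1 sec intervals.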

Experiment [11] deals with Muscarinic acetylcholine receptor M1 (Homo sapiens) (UniProt P11229). The experiment can be described thus: Cholinergic receptor muscarinic 1 (CHRM1) small molecule agonists, cell-based qHTS assay (AID 1963589). Further: nearly all actives have a fitted effect of over 35% in size. Further: potency means the concentration at half of the fitted maximal effect. In a few lines: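 Cells were plated and incubated 18 h at 37 C/5% CO2, loaded with calcium dye for 1 h at 37 C, then treated with compounds in DMSO. Fluorescence was recorded kinetically at 1 sec intervals.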
Sequence of Muscarinic acetylcholine receptor M1 (Homo sapiens) (P11229 whole entry, looked up): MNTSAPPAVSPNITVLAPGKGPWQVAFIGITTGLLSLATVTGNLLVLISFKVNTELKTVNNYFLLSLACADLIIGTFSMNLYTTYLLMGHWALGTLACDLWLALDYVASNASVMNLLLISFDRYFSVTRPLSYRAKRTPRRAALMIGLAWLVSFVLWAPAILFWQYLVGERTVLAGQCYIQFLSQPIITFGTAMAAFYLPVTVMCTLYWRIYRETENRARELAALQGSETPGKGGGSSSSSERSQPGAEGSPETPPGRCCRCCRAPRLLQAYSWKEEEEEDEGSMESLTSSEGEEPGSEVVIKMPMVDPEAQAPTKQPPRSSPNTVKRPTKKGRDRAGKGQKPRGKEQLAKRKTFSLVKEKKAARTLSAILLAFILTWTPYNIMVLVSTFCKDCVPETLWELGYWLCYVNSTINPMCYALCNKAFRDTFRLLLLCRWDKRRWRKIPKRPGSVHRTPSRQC

Experiment [12] is described as follows: cAMP Responsive Elements (CRE) small molecule agonists, cell-based qHTS assay (AID 1963590). An outline of the steps:
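Cells carrying a CRE-driven beta-lactamase reporter (HEK 293T) are seeded, incubated overnight (18 h), and treated with test compounds for 3 h at 37 C; reporter activity is then detected with a FRET substrate after 2 h at room temperature.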

A short description of experiment [13]: cAMP Responsive Elements (CRE) small molecule antagonists, cell-based qHTS assay (AID 1963591; active means well fitted inhibition curve with a large enough effect in the signal ratio in the repeat runs, not every such curve was filed as active; the % refers to the signal ratio). An outline of the steps: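 Cells (CRE-bla HEK 293T, DMEM with 10% dialyzed FBS and 25 mM HEPES) are seeded and incubated 18 h. Compounds are added with NKH477 agonist at 0.25 uM final for 3 h, then FRET substrate for 2 h.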
Experiment [14] concerns the target Beta-2 adrenergic receptor (Homo sapiens) (UniProt P07550). The experiment can be described thus: Adrenergic beta2 receptor (ADRB2) small molecule antagonists, cell-based qHTS assay (AID 1963592). Further: series mostly up to about 92 µM; nearly all actives have a fitted effect of over 50% in size. An outline of the steps: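 Assay format: CHO-ADRB2 cells, 18-20hr seeding at 37C/5% CO2, then compound plus 1nM isoproterenol agonist mix for 0.5hr RT. Homogeneous time-resolved fluorescence cAMP detection after 1hr, expressed as 665/615 nm ratio.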

For experiment [15] the target is unchanged. The experiment can be described thus: Adrenergic beta2 receptor (ADRB2) small molecule agonists, cell-based qHTS assay (AID 1963593).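 Further: CHO cells stably overexpressing human ADRB2.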 In a few lines:
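CHO cells stably over-expressing ADRB2 were plated overnight at 37C, then dosed with compounds plus a stimulation mix containing 100uM IBMX and 25uM Ro-20-1724 for 0.5hr at room temperature. cAMP was measured by HTRF competition, 1hr.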

Experiment [16] addresses D(2) dopamine receptor (Homo sapiens) (UniProt P14416). The experiment can be described thus: Dopamine D2 receptor (DRD2) small molecule agonists, cell-based qHTS assay (AID 1963594). Further: nearly all actives have a fitted effect of over 35% in size. An outline of the steps:
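HEK293 cells stably expressing human DRD2, pre-treated with PDE inhibitor Ro20-1724 (0.1 mM final) and compound 10 min at room temperature, then stimulated with NKH477 (200nM […]) for 30 min. cAMP read by HTRF (665/620 nm).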

For experiment [17] the target is unchanged. The experiment can be described thus: Dopamine D2 receptor (DRD2) small molecule antagonists, cell-based qHTS assay (AID 1963595; active means well fitted inhibition curve with a large enough effect in the signal ratio in the repeat runs, with a control signal flat; the % refers to the signal ratio). In a few lines:
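HEK293 cells stably expressing DRD2, preincubated with 0.1 mM Ro20-1724 and compounds 10 min, were stimulated with 200 nM NKH477 plus 12 nM quinpirole for 30 min at room temperature; cAMP measured by HTRF (665/620 nm).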

Experiment [18] deals with KiSS-1 receptor (Homo sapiens) (UniProt Q969F8). The experiment can be described thus: Human kisspeptin (KISS1R) small molecule agonists, calcium flux assay in KISS1R-HEK293 cells (AID 1920064; active means well fitted curve in the direction sought with a large enough effect in the repeat runs; an effect the other way counts as inactive or inconclusive). An outline of the steps: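 Agonist activity is monitored as intracellular calcium rise in engineered HEK293 cells carrying human KISS1R. Cells are dye-loaded for 1 h at 37 C before compound addition, and fluorescence is recorded for 3 min.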
Sequence of KiSS-1 receptor (Homo sapiens) (Q969F8 whole entry, looked up): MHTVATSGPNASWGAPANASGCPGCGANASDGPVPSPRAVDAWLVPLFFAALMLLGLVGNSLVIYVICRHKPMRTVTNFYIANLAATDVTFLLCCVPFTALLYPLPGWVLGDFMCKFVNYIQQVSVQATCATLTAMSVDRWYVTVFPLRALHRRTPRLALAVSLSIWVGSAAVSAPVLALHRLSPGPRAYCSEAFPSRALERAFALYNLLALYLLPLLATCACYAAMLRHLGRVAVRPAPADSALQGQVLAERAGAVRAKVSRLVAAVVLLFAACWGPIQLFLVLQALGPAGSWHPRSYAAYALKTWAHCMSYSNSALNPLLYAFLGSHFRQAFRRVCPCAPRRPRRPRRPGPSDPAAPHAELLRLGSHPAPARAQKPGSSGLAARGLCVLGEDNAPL
On the technique in general: A change in cytosolic calcium serves as a functional read-out for many receptors and channels.

Experiment [19] addresses Muscarinic acetylcholine receptor M1 (Homo sapiens) (UniProt P11229). The experiment can be described thus: Cholinergic receptor muscarinic 1 (CHRM1) small molecule antagonists, cell-based qHTS assay (AID 1963588). Further: nearly all actives have a fitted effect of over 40% in size. Further: potency means the concentration at half of the fitted maximal effect. An outline of the steps:
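Compounds were tested at 15 concentrations in three independent runs. Dye-loaded CHRM1-CHO cells were exposed 5 min at room temperature before stimulation by acetylcholine added at 50nM. Intracellular calcium was read kinetically on FDSS for 3 min.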

Experiment [20] can be described thus: G protein-coupled receptor (GPCR) small molecule agonists, calcium flux assay: HEK293 wild type cell line counter screen (AID 1920065). In a few lines:
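Seed cells, incubate 18 h (37 C, 5% CO2); add calcium dye, 1 h at 37 C; pin-transfer compounds, ATP control or DMSO; read fluorescence 480/540 nm each second for 3 min.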

Several values for one entry are separate records, joined by “and”; a condition that tells them apart may be missing. Identical values can stand only once. Results filed as inconclusive are left out. Some structures have more than one record in an assay (separate samples or runs), and their calls can disagree. Activity calls are given as the source filed them. Unless noted, the call rests on the fitted dose curve.

Sequence of Beta-2 adrenergic receptor (Homo sapiens) (P07550 whole entry, looked up): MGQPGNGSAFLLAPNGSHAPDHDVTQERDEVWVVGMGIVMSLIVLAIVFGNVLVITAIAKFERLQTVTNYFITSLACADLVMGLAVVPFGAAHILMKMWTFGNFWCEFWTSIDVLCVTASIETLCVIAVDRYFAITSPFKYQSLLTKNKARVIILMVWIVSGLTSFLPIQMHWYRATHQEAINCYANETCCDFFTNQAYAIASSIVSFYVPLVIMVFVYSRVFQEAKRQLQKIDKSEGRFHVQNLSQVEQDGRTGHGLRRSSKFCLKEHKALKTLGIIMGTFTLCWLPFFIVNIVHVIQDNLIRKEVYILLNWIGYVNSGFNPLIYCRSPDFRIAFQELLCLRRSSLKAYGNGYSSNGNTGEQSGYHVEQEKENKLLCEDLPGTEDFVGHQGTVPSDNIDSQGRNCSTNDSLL
Sequence of D(2) dopamine receptor (Homo sapiens) (P14416 whole entry, looked up): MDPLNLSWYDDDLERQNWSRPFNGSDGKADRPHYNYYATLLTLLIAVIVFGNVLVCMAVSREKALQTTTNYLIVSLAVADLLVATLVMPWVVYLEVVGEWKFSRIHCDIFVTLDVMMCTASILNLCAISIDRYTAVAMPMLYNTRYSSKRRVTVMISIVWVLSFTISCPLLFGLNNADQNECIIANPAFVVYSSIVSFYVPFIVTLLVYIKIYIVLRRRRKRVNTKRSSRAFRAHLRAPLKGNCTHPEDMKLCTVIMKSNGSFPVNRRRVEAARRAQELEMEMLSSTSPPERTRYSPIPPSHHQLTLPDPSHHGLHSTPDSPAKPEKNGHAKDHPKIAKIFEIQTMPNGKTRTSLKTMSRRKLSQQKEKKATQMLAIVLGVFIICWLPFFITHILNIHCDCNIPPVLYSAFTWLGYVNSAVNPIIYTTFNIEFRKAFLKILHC

As for `COP(=O)(OC)OC`, the Potency entry in experiment [1], in experiment [3], in experiment [4], in experiment [5], in experiment [6] and in [7] was “inactive” in each case. In addition, the Potency entry in [8], in experiment [9], in experiment [12], in experiment [13], in experiment [14] and in experiment [15] was “inactive” throughout. Besides, the Potency entry in experiment [16] and in experiment [17] was “inactive” each time. Besides, the Potency in experiment [2] was 61.6 µM (active) and inactive; in experiment [10], 55.4 µM (active) and inactive; in experiment [11] it was 49.4 µM (active) and inactive.
On to `CCCCN(CC)C(=O)SCCC`, for which the Potency entry in experiment [1], in [2], in experiment [18], in [3], in experiment [4] and in experiment [5] was “inactive” in each case. The Potency entry in experiment [6], in experiment [7], in experiment [8], in experiment [9], in experiment [10] and in experiment [19] was “inactive” each time. The Potency entry in [11], in [13], in experiment [15], in experiment [16] and in [17] was “inactive” each time.
In the case of `O=C(O)Cc1ccccc1`, the Potency entry in experiment [1], in [2], in [18], in experiment [20], in experiment [5] and in experiment [7] was “inactive” each time. Besides, the Potency entry in [10], in [11], in experiment [12], in experiment [13], in [16] and in experiment [17] was “inactive” throughout. Moreover, in [19], the Potency is 266 nM (active) and inactive.
As to `CC(C#N)CCC#N` (centres undefined), the Potency result in experiment [1], in experiment [2], in experiment [18], in experiment [20], in experiment [5] and in [6] was “inactive” throughout. The Potency result in [7], in experiment [9], in [10], in [19], in [11] and in experiment [12] was “inactive” throughout. Besides, the Potency entry in [13], in experiment [14], in [15] and in experiment [17] was “inactive” in each case.
In the case of `COc1ccc(N)cc1N`, the Potency entry in experiment [1], in experiment [18], in [20], in [5], in experiment [9] and in experiment [11] was “inactive” throughout. Besides, the Potency result in experiment [13], in [15], in experiment [16] and in experiment [17] was “inactive” throughout. In addition, the Potency is 25.1 µM (active) and 33 µM (active) in [2]; 22.6 µM (active) and inactive in experiment [10].
For the compound `O=C(Cl)OCCOCCOC(=O)Cl`, the Potency result in experiment [1], in experiment [2], in experiment [18], in experiment [20], in [3] and in [5] was “inactive” in each case. Besides, the Potency result in experiment [6], in experiment [7], in experiment [8], in experiment [9], in [19] and in [11] was “inactive” throughout. Also, the Potency result in experiment [12], in experiment [13], in [15] and in [17] was “inactive” in each case.
`N#CSCSC#N`: the Potency in [1] is 14 µM (active) and 21.5 µM (active); in [2], 15.2 µM (active); in experiment [5] it was 26.3 µM (active); in experiment [6], 37.2 µM (active); in [7] it was 46.8 µM (active); in experiment [10] it was 50.1 µM (active) and 48.5 µM (active). Also, the Potency entry in [18], in experiment [3], in [4], in experiment [9], in experiment [19] and in [16] was “inactive” in each case.
For `CCN(CC)C(=O)/C(Cl)=C(\C)OP(=O)(OC)OC`, the Potency entry in experiment [1], in experiment [2], in [18], in experiment [20], in experiment [5] and in experiment [7] was “inactive” throughout. Moreover, the Potency result in experiment [8], in [10], in experiment [19], in experiment [11], in experiment [12] and in experiment [14] was “inactive” throughout. Moreover, the Potency result in experiment [15], in experiment [16] and in [17] was “inactive” throughout. Besides, the Potency in experiment [3] was 1.86 µM (active) and 9.13 µM (active).

The values above are taken from PubChem BioAssay (Tox21).
